{"source": "PubChem BioAssay (NCI)", "note": "About 83,000 compounds went through this panel and 20% of them were active in at least one assay; those are over-represented in the sample as a whole.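 How to read the values: 0–100, growth inhibition (40 = 60% inhibited); 0, no net growth; -100 to 0, cell death (-40 = 40% of starting cells died; -100 = all dead).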 A number with no mark means an inactive call. Calls of active or inactive are those of the source. How the source made its calls: active means growth percent below 10; inactive means the rest."}
{"tested_on": "SNB-19 CNS", "test": "NCI-60 one-dose screen, 48 h (100 = growth as untreated, 0 = no growth, -100 = all killed)", "details": "10 µM unless noted"}
{"smiles": "COc1ccc2c(c1)c(-c1noc(-c3cn(C)c4ncc(F)cc34)n1)cn2C", "growth": "76.2%"}
{"smiles": "O=C(N/N=C\\c1cc(Cl)ccc1O)N/N=C/c1cc(Cl)ccc1O", "growth": "58.2%"}
{"smiles": "O=C(O)c1ccccc1C(F)(F)F", "growth": "99.1%"}
{"smiles": "CS(=O)(=O)c1cccnn1", "growth": "102%"}
{"smiles": "O=C(Nc1ccc(Oc2ccc(F)cc2)c(Cl)c1)c1cccnn1", "growth": "66.2%"}
{"smiles": "CCC(Br)(CC)C(=O)c1ccc(OCC(=O)O)c(Cl)c1Cl", "growth": "104%"}
{"smiles": "NC(=O)c1cccc(-c2ccc(S(=O)(=O)Nc3ccc4c(c3)N(C(=O)C3CC3)CCC4)cc2)c1", "growth": "48.3%"}
{"smiles": "C#CCC(C(=O)OCC)C(=O)OCC", "growth": "102%"}
{"smiles": "O=[N+]([O-])c1cc(CCl)ccc1OCCBr", "growth": "107%"}
{"smiles": "O=C(O)c1cn(C2CC2)c2cc(N3CCN(Cc4cc(Cl)ccc4O)CC3)c(F)cc2c1=O", "growth": "60.2%"}
{"smiles": "Cc1ccc(C2=C/C(=C/c3ccc(Br)cc3)C(=O)N2CCc2ccc(S(N)(=O)=O)cc2)cc1", "growth": "89.7%"}
{"smiles": "COc1ccc(C(=O)/C=C/c2ccccn2)c(O)c1", "growth": "73.1%"}
{"smiles": "Cc1cc(C)c(S(=O)(=O)/N=c2/n(-c3ccccc3)nc3n2CCN3C2=NCCN2)c(C)c1", "growth": "91.5%"}
{"smiles": "Cc1ccc(S(=O)(=O)n2cc(C(=O)C(=O)N3CCCCC3)c3ccccc32)cc1", "growth": "97.7%"}
{"smiles": "COc1cc(C)cc2oc3oc(=N)c(C(=O)c4ccccc4)cc3c(=O)c12", "growth": "99.4%"}
{"smiles": "COc1ccc(OC)c([N+](=O)[O-])c1C(=O)CNC(C)=O", "growth": "93.5%"}
{"smiles": "Cc1ccc(S(=O)(=O)N/N=C2\\CC3CCC2(C)C3(C)C)cc1", "note": "(centres undefined)", "growth": "98.1%"}
{"smiles": "O=C(N=c1n(-c2ccccc2)nc2n1CCN2C1=NCCN1C(=O)c1ccc(Cl)cc1)c1ccc(Cl)cc1", "growth": "85.8%"}
{"smiles": "O=C(NCc1ccc(Cn2c(=O)sn(-c3ccccc3)c2=O)cc1)OCc1ccc2c(Br)cc(Br)c(O)c2n1", "growth": "19.2%"}
{"smiles": "Cc1nc(Cl)c2c(n1)N(C)c1ccc(Cl)cc1C(C)C2", "note": "(centres undefined)", "growth": "90.5%"}
{"smiles": "C=C(C)[C@@H]1CC[C@]2(COCCC#N)CC[C@]3(C)[C@H](CC[C@@H]4[C@@](C)(CCCNCCC#N)[C@H](C(=C)C)CC[C@]43C)[C@@H]12", "growth": "59% [100 µM]"}
{"smiles": "O=C(Nc1cccc(F)c1)c1cc(=O)[nH]c2cc(Br)ccc12", "growth": "54.7%"}
{"smiles": "O=C(NCCCNC(=O)OCc1ccc2c(Br)cc(Br)c(O)c2n1)OCc1ccc2c(Br)cc(Br)c(O)c2n1", "growth": "44.6%"}
{"smiles": "COc1ccc(OC)c(NC=O)c1", "growth": "106%"}
{"smiles": "CCN(CCNc1ccc(C)c2sc3cc(Cl)ccc3c(=O)c12)CC(C)O", "note": "(centres undefined)", "growth": "58.5%"}
{"smiles": "CN(C)c1ccc(-c2ccc(-c3ccc(C(=N)N)cc3)s2)cc1", "growth": "-70.2% (active)"}
{"smiles": "CC(=O)OC[C@]12CC[C@@H]([C@@H](C)C(N)=O)[C@@H]1[C@H]1CC[C@@H]3[C@@]4(C)CC[C@H](OC(C)=O)C(C)(C)[C@@H]4CC[C@@]3(C)[C@]1(C)CC2", "growth": "-40% [100 µM] (active)"}
{"smiles": "O=C(Nc1ccccc1)Nc1ccc(C(=O)/C=C/c2ccc(N3CCCC3)cc2)cc1", "growth": "68%"}
{"smiles": "C#C[C@]1(O)CC[C@H]2[C@@H]3CC=C4c5nc(Nc6ccccn6)sc5CC[C@]4(C)[C@H]3CC[C@@]21C", "growth": "11%"}
{"smiles": "Cn1cc(-c2nnc(-c3cn(C)c4ncccc34)o2)c2ccccc21", "growth": "42.3%"}
{"smiles": "O=C1C(Cl)=C(Nc2ccc3cn[nH]c3c2)C(=O)c2ccccc21", "growth": "76.5%"}
{"smiles": "COc1cc(/C=C/C(=O)/C=C/c2ccc(-n3ccnc3C)cc2)ccc1O", "growth": "79.3%"}
{"smiles": "Nc1cc(Cl)cc2cccnc12", "growth": "109%"}
{"smiles": "CN(C)CCOc1ccc(/C(=C(/CCCl)c2ccccc2)c2ccccc2)cc1", "growth": "36.2%"}
{"smiles": "Nc1cc(N)c(N=Nc2ccc(S(=O)(=O)O)cc2)cc1N=Nc1ccc(-c2ccc(N=Nc3ccc(O)c(C(=O)O)c3)cc2)cc1", "growth": "95.6%"}
{"smiles": "Cn1cc(-c2noc(-c3cn(C)c4ncc(F)cc34)n2)c2ccccc21", "growth": "81.2%"}
{"smiles": "Nc1ccc(NC(=O)c2ccccc2)c2c1C(=O)c1ccccc1C2=O", "growth": "102%"}
{"tested_on": "U251 CNS", "test": "NCI-60 one-dose screen, 48 h (100 = growth as untreated, 0 = no growth, -100 = all killed)", "details": "10 µM unless noted"}
{"smiles": "COc1ccc2c(c1)c(-c1noc(-c3cn(C)c4ncc(F)cc34)n1)cn2C", "growth": "76.6%"}
{"smiles": "O=C(N/N=C\\c1cc(Cl)ccc1O)N/N=C/c1cc(Cl)ccc1O", "growth": "49.9%"}
{"smiles": "O=C(O)c1ccccc1C(F)(F)F", "growth": "96.5%"}
{"smiles": "CS(=O)(=O)c1cccnn1", "growth": "92.9%"}
{"smiles": "O=C(Nc1ccc(Oc2ccc(F)cc2)c(Cl)c1)c1cccnn1", "growth": "62.9%"}
{"smiles": "CCC(Br)(CC)C(=O)c1ccc(OCC(=O)O)c(Cl)c1Cl", "growth": "106%"}
{"smiles": "NC(=O)c1cccc(-c2ccc(S(=O)(=O)Nc3ccc4c(c3)N(C(=O)C3CC3)CCC4)cc2)c1", "growth": "31.3%"}
{"smiles": "C#CCC(C(=O)OCC)C(=O)OCC", "growth": "104%"}
{"smiles": "O=[N+]([O-])c1cc(CCl)ccc1OCCBr", "growth": "101%"}
{"smiles": "O=C(O)c1cn(C2CC2)c2cc(N3CCN(Cc4cc(Cl)ccc4O)CC3)c(F)cc2c1=O", "growth": "36.6%"}
{"smiles": "Cc1ccc(C2=C/C(=C/c3ccc(Br)cc3)C(=O)N2CCc2ccc(S(N)(=O)=O)cc2)cc1", "growth": "95.5%"}
{"smiles": "COc1ccc(C(=O)/C=C/c2ccccn2)c(O)c1", "growth": "87.5%"}
{"smiles": "Cc1cc(C)c(S(=O)(=O)/N=c2/n(-c3ccccc3)nc3n2CCN3C2=NCCN2)c(C)c1", "growth": "76.4%"}
{"smiles": "Cc1ccc(S(=O)(=O)n2cc(C(=O)C(=O)N3CCCCC3)c3ccccc32)cc1", "growth": "91.3%"}
{"smiles": "COc1cc(C)cc2oc3oc(=N)c(C(=O)c4ccccc4)cc3c(=O)c12", "growth": "107%"}
{"smiles": "COc1ccc(OC)c([N+](=O)[O-])c1C(=O)CNC(C)=O", "growth": "97%"}
{"smiles": "Cc1ccc(S(=O)(=O)N/N=C2\\CC3CCC2(C)C3(C)C)cc1", "note": "(centres undefined)", "growth": "96.1%"}
{"smiles": "O=C(N=c1n(-c2ccccc2)nc2n1CCN2C1=NCCN1C(=O)c1ccc(Cl)cc1)c1ccc(Cl)cc1", "growth": "72.8%"}
{"smiles": "O=C(NCc1ccc(Cn2c(=O)sn(-c3ccccc3)c2=O)cc1)OCc1ccc2c(Br)cc(Br)c(O)c2n1", "growth": "-83.6% (active)"}
{"smiles": "Cc1nc(Cl)c2c(n1)N(C)c1ccc(Cl)cc1C(C)C2", "note": "(centres undefined)", "growth": "90.1%"}
{"smiles": "C=C(C)[C@@H]1CC[C@]2(COCCC#N)CC[C@]3(C)[C@H](CC[C@@H]4[C@@](C)(CCCNCCC#N)[C@H](C(=C)C)CC[C@]43C)[C@@H]12", "growth": "5.95% [100 µM] (active)"}
{"smiles": "O=C(Nc1cccc(F)c1)c1cc(=O)[nH]c2cc(Br)ccc12", "growth": "36%"}
{"smiles": "O=C(NCCCNC(=O)OCc1ccc2c(Br)cc(Br)c(O)c2n1)OCc1ccc2c(Br)cc(Br)c(O)c2n1", "growth": "-70.4% (active)"}
{"smiles": "COc1ccc(OC)c(NC=O)c1", "growth": "88.2%"}
{"smiles": "CCN(CCNc1ccc(C)c2sc3cc(Cl)ccc3c(=O)c12)CC(C)O", "note": "(centres undefined)", "growth": "18%"}
{"smiles": "CN(C)c1ccc(-c2ccc(-c3ccc(C(=N)N)cc3)s2)cc1", "growth": "-86.8% (active)"}
{"smiles": "CC(=O)OC[C@]12CC[C@@H]([C@@H](C)C(N)=O)[C@@H]1[C@H]1CC[C@@H]3[C@@]4(C)CC[C@H](OC(C)=O)C(C)(C)[C@@H]4CC[C@@]3(C)[C@]1(C)CC2", "growth": "-51.4% [100 µM] (active)"}
{"smiles": "O=C(Nc1ccccc1)Nc1ccc(C(=O)/C=C/c2ccc(N3CCCC3)cc2)cc1", "growth": "66%"}
{"smiles": "C#C[C@]1(O)CC[C@H]2[C@@H]3CC=C4c5nc(Nc6ccccn6)sc5CC[C@]4(C)[C@H]3CC[C@@]21C", "growth": "-26.2% (active)"}
{"smiles": "Cn1cc(-c2nnc(-c3cn(C)c4ncccc34)o2)c2ccccc21", "growth": "30.1%"}
{"smiles": "O=C1C(Cl)=C(Nc2ccc3cn[nH]c3c2)C(=O)c2ccccc21", "growth": "-93.2% (active)"}
{"smiles": "COc1cc(/C=C/C(=O)/C=C/c2ccc(-n3ccnc3C)cc2)ccc1O", "growth": "-1.61% (active)"}
{"smiles": "Nc1cc(Cl)cc2cccnc12", "growth": "111%"}
{"smiles": "CN(C)CCOc1ccc(/C(=C(/CCCl)c2ccccc2)c2ccccc2)cc1", "growth": "-54.6% (active)"}
{"smiles": "Nc1cc(N)c(N=Nc2ccc(S(=O)(=O)O)cc2)cc1N=Nc1ccc(-c2ccc(N=Nc3ccc(O)c(C(=O)O)c3)cc2)cc1", "growth": "101%"}
{"smiles": "Cn1cc(-c2noc(-c3cn(C)c4ncc(F)cc34)n2)c2ccccc21", "growth": "30.8%"}
{"smiles": "Nc1ccc(NC(=O)c2ccccc2)c2c1C(=O)c1ccccc1C2=O", "growth": "105%"}
